Results published in the supplement of paper PMC3334620.
Whole data set: some 33,000 sequences, median “E-score (-0.5 to 0.5)” near -0.0014, cut for the highest 2% near 0.25. This excerpt belongs to a sample that is enriched for the highest values.

Target: T1, Cad1 (UniProt P24813)
T1 sequence: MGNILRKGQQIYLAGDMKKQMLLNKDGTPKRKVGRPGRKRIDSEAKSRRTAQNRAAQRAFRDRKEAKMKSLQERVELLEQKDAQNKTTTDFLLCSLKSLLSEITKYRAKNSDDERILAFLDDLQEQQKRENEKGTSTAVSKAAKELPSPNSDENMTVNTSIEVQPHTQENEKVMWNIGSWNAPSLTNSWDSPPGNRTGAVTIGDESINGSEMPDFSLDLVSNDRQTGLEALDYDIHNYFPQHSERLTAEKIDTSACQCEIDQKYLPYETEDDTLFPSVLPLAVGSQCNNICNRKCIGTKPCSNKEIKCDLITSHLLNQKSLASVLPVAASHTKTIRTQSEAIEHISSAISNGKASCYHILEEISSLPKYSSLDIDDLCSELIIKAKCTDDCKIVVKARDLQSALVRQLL
Experiment: PBM E-score (8-mer binding enrichment) (E-score (-0.5 to 0.5)); higher = stronger / more preferred TF binding
Conditions: protein concentration: 100 nM; construct: GST-full length
Method: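 Universal 'all 10-mer' protein binding microarrays (Agilent AMADID 015681) probed with GST-tagged S. cerevisiae TFs (full-length or DBD) made by in vitro transcription/translation (PURExpress), about 100-200 nM. Bound TF was detected with fluorescent anti-GST. Each ungapped 8-mer (which stands for itself and its reverse complement) is scored by the PBM enrichment score (E-score), a modified Wilcoxon-Mann-Whitney statistic from -0.5 to +0.5, computed with the Universal PBM Analysis Suite. Scale: above 0.35 generally sequence-specific binding.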

Sequence	PBM E-score
AGCTCGCG	0.262
CACAAATA	0.259
GACAAATA	0.293
CAGCGCTC	0.153
CATCGCGA	0.25
CGCTATGA	0.119
AAATTAAG	0.0523
TCGCGAGA	0.165
TGAGCGAA	0.123
CTTTGTTA	0.222
CATTAGAA	0.11
GAGTCCGC	-0.377
AATTAATT	0.285
CAAGCAAA	0.0203
ACGCGCAA	0.206
AATTACTC	0.239
TCCTCAAA	-0.166
ACATAACC	-0.0477
AGAATTAG	0.00824
GATTGTAC	-0.082
CAATACCG	-0.0276
CTGCTGAA	0.0549
AATTCGTC	0.274
CTATTAAC	0.141
AAGTTGCT	0.0232

Sequence	PBM E-score
ACGTCGGG	-0.269
AATAGCGA	0.214
CAGGGTCC	-0.134
ATATATCC	0.297
CCAGTGCC	-0.0306
ATAATTTG	0.278
AGTAAACA	0.182
CCCGGGTC	-0.242
GTCGGTAA	-0.116
GACCACGA	0.0423
GATGACAC	0.0339
AGTAGCCA	-0.282
AATTGGTC	0.0715
AGATCGAC	0.0578
CTAGGTGC	-0.221
AGTCCTAC	-0.0257
AGTCGACA	0.22
GATAGTAA	0.156
CGCGCGGC	0.261
CATTCGTC	0.0375
CCAGAAGC	-0.248
CTTCAATC	-0.066
ACTTACTA	0.184
CCTTACGA	0.00401
CTTACGTA	0.328

Sequence	PBM E-score
AGTCGGAA	0.0204
ACAAAGTA	0.193
ATATTTAA	0.272
TCCGGGCA	0.00134
ATATTAAG	0.115
AACGCACC	-0.0282
AAAATTTT	0.234
GTTTGTCA	0.317
ACTCGCGA	0.271
AGATCCCG	0.281
AAGTCGAC	0.256
CACCACAC	0.151
ATCGTAAG	-0.0168
AACTTGGG	-0.0849
CCGATGAG	0.0417
GGAAATTA	0.208
CCGATTGC	0.25
ATGATTAA	0.32
CCGGTAGC	-0.164
ATAATTAA	0.323
CTCGCCAC	-0.0198
AAGAAGCG	-0.184
ACCTTCAT	-0.0561
TCCGGAAA	0.252
ATAATTCC	-0.00553

Sequence	PBM E-score
CGGCGCGA	0.203
GAGAGCCC	-0.458
CGAAAAGC	-0.143
CCCTAAAA	-0.228
GAAATTAC	0.234
ATTACAGA	0.152
ATCGCATA	0.0254
ATAATCCC	-0.033
GTCGCGAC	0.391
CTGGCCAG	-0.159
ACTATTAA	0.123
CGATTGTC	0.174
CTCCATGA	0.0675
GCGCCCAA	0.143
TAGCGCGA	0.211
GATATTAC	0.293
GATTTCGA	-0.0223
CCCAGCAA	-0.0856
AACATTAA	0.127
CCATATTA	0.148
ACTTAGTC	-0.016
AATGCGCC	-0.00918
GGTAGTCA	-0.206
ATTAACAC	0.275
CGCATGCC	0.252

Sequence	PBM E-score
ATCTAGGC	-0.102
GGATATTA	0.163
GTTTGCAA	0.0869
ATTGTCCC	-0.0923
AATATAGC	0.0229
AATCCGGA	0.306
GATCCGTA	-0.0959
CGAAAATA	0.163
TCGGTACA	-0.0456
CCTGGAAA	-0.0814
CAGCTAAA	-0.121
CTAAGCGA	0.0774
ATTCGTAA	0.26
GAATCCAA	-0.0184
GGCGTTAC	-0.0303
ATCGATTA	0.275
ACACAGCG	0.251
GCTACTAA	0.0213
GACACAGC	0.0664
CCGAAACA	0.0714
CTGTTGGC	-0.202
GTACTAAA	0.054
GTTACTAA	0.374
GAGTAACA	-0.00744
CCTAATAC	0.013

Sequence	PBM E-score
CGCACTAC	0.0013
GTTAGTCA	0.266
AGCCCGAC	-0.149
GGAACTAC	-0.0515
CCCTAATC	-0.076
AACGTAAA	0.0278
ACACCAAC	-0.0461
CATTAATG	0.198
CACTTCGG	-0.0116
TAAAAGAA	0.0891
AGGCAGAG	-0.0635
GATACACC	0.257
CCAAAGGG	-0.0732
CAATTATG	0.105
AAAATTAT	0.285
CCAGACAA	0.0234
AGTATTAA	0.0712
GGACATAA	0.102
CGAAAAGA	0.28
AAGTTGAG	0.0317
ATTTGTGC	0.148
ATGACAAA	0.414
CTCCACCA	-0.193
AATTGATC	-0.0161
ATCGGTAG	0.0904

Sequence	PBM E-score
AATAAAAG	0.0174
CATAATGA	0.0454
ACAGACAG	0.0659
GACTGCGC	-0.0924
CTAAGATA	-0.0701
GGCGCGTA	-0.0178
CTACTTCA	-0.0482
GACGGAGA	0.038
AGTGGCGG	-0.014
ATCTCGCG	0.256
AGAGACCT	-0.104
CGGAACAC	0.235
CAAGACAG	-0.0259
GTCAGCAC	0.261
GGCTTCCC	-0.0469
ATTCGCGC	0.17
GCTGACCA	0.252
ATTACTCC	0.0689
ATAAGAAA	0.209
GCGTCGAC	0.252
ATTTATTA	0.186
ATACCTAA	0.227
